We go through 31 molecules from PubChem BioAssay (Tox21).

Inconclusive results are not listed. A call without a number means that no potency is given here. The source holds several records for some structures; these can differ, active in one and inactive in another. Activity calls are given as the source filed them. Unless noted, calls come from the whole dose curve.

Chain of Peroxisome proliferator-activated receptor gamma (Homo sapiens) (P37231 whole entry, looked up): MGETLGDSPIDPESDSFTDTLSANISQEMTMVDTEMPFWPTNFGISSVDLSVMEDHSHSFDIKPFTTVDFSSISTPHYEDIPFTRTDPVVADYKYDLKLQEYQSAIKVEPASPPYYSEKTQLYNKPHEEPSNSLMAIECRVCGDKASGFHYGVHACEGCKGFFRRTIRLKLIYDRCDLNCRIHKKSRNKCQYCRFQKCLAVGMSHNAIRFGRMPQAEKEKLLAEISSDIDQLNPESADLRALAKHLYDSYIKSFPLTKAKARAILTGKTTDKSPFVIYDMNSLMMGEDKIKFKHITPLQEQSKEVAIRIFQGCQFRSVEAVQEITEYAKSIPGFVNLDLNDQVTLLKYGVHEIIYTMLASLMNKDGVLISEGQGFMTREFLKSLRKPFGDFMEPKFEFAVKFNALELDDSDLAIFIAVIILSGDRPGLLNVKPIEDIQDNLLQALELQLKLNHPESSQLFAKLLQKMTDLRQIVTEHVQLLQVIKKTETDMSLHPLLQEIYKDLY

The first test deals with Peroxisome proliferator-activated receptor gamma (Homo sapiens) (UniProt P37231). Nature of the test: qHTS assay to identify small molecule agonists of the peroxisome proliferator-activated receptor gamma (PPARg) signaling pathway (AID 743094; active = well fitted activation curve with a large enough effect in the signal ratio in the repeat runs, not every such curve was filed as active; the % refers to the signal ratio). As to conditions: HEK293H PPARg-UAS-bla, beta-lactamase FRET ratio, 17 h; series mostly up to 57 µM. A digest of the protocol:
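Cells from the PPARg UAS-bla HEK293H line are plated and incubated 5 h at 37C. Compounds in DMSO are pinned in and left 17 h at 37C. LiveBLAzer B/G substrate is then added for 1 h at room temperature before fluorescence is measured.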
For orientation: Quantitative high-throughput screening tests each substance at several concentrations.
For the molecule `CC12CC1(C)C(=O)N(c1cc(Cl)cc(Cl)c1)C2=O` (stereo unspecified), the result was inactive.

Take `OCC(O)CCl` (stereo unspecified): the outcome was inactive.

For the molecule `N#Cc1cccc(C#N)c1`, the result was inactive.

In the case of `Oc1c(Br)cc(Br)cc1Br`, the result was inactive.

Turning to `O=C(O)c1cc(Oc2ccc(C(F)(F)F)cc2Cl)ccc1[N+](=O)[O-]`, the result was inactive.

In the case of `Cc1ccc(O)c(C)c1`, the outcome was inactive.

On to `CNCC(O)c1ccc(O)cc1` (stereo unspecified), for which the outcome was inactive.

With `CCOC(=O)CC(SP(=O)(OC)OC)C(=O)OCC` (stereo unspecified), the outcome was inactive.

For the molecule `CCOP(=S)(OCC)Oc1cc(C)nc(C(C)C)n1`, the result was inactive.

Consider `CNC(=O)O/N=C/C(C)(C)SC`, for which the outcome was inactive.

`COP(=S)(OC)SCN1C(=O)c2ccccc2C1=O`: the outcome was inactive.

For the molecule `ClCCOCCCl`, the result was inactive.

Turning to `CC(=O)C1CCOC1=O` (stereo unspecified), the outcome was inactive.

`O=S(=O)(O)OOS(=O)(=O)O`: the result was inactive.

In the case of `CC[N+](=O)[O-]`, the result was inactive.

`COC(=O)Nc1cccc(OC(=O)Nc2cccc(C)c2)c1`: the outcome was inactive.

As for `Cc1cccc(N)c1C`, the result was inactive.

On to `Cc1ccc(N)cc1`, for which the outcome was inactive.

`CNC(=O)O/N=C/C(C)(C)S(C)(=O)=O`: the outcome was inactive.

For the molecule `Cc1ccc(N=C=O)cc1N=C=O`, the outcome was inactive.

Consider `COS(=O)(=O)OC`, for which the result was inactive.

For `CC(C)c1cccc(C(C)C)c1O`, the result was inactive.

With `COC(C)(C)CCCC(C)C/C=C/C(C)=C/C(=O)OC(C)C` (stereo unspecified), the outcome was inactive.

With `Cc1cccc(C)c1N`, the result was inactive.

Regarding `C=CCN=C=S`, the outcome was inactive.

Take `Clc1cnc(Oc2ccc(Oc3ncc(Cl)cc3Cl)cc2)c(Cl)c1`: the result was inactive.

With `O=[N+]([O-])c1cc([As](=O)(O)O)ccc1O`, the result was inactive.

As to `O=C(O)Cc1ccccc1`, the result was inactive.

Consider `O=[N+]([O-])c1ccc(Cl)c(Cl)c1`, for which the outcome was inactive.

Consider `O=P1(NCCCl)OCCCN1CCCl` (stereo unspecified), for which the result was inactive.

As for `CNc1cnn(-c2cccc(C(F)(F)F)c2)c(=O)c1Cl`, the outcome was inactive.

A further test shares this target. Briefly: qHTS assay to identify small molecule antagonists of the peroxisome proliferator-activated receptor gamma (PPARg) signaling pathway (AID 743191). Note: nearly all actives have a fitted effect of over 30% in size. Note: potency is the fitted concentration of half-maximal effect. The settings on record: HEK293H PPARg-UAS-bla, beta-lactamase ratio, antagonist, 17 h; series mostly up to 62.6 µM. A digest of the protocol: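 GeneBLAzer PPARg UAS-bla HEK293H cells, 5 h post-plating, exposed to compounds 17 h at 37C. LiveBLAzer B/G FRET substrate added for 1 h at room temperature; beta-lactamase reporter read by fluorescence intensity.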
Turning to `OCC(O)CCl` (stereo unspecified), the Potency entry is “inactive”.

Consider `N#Cc1cccc(C#N)c1`, for which the Potency entry is “inactive”.

Regarding `Oc1c(Br)cc(Br)cc1Br`, the Potency was 43.7 µM (active).

On to `O=C(O)c1cc(Oc2ccc(C(F)(F)F)cc2Cl)ccc1[N+](=O)[O-]`, for which the Potency result was “inactive”.

As for `Cc1ccc(O)c(C)c1`, the Potency result is “inactive”.

Take `CNCC(O)c1ccc(O)cc1` (stereo unspecified): the Potency result was “inactive”.

Turning to `CCOC(=O)CC(SP(=O)(OC)OC)C(=O)OCC` (stereo unspecified), the Potency entry is “inactive”.

Regarding `CCOP(=S)(OCC)Oc1cc(C)nc(C(C)C)n1`, the Potency entry was “inactive”.

For `CNC(=O)O/N=C/C(C)(C)SC`, the Potency entry is “inactive”.

`COP(=S)(OC)SCN1C(=O)c2ccccc2C1=O`: the Potency result is “inactive”.

Regarding `ClCCOCCCl`, the Potency entry was “inactive”.

With `CC(=O)C1CCOC1=O` (stereo unspecified), the Potency entry is “inactive”.

Consider `O=S(=O)(O)OOS(=O)(=O)O`, for which the Potency entry is “inactive”.

For the molecule `Cc1cccc(N)c1C`, the Potency result is “inactive”.

For `Cc1ccc(N)cc1`, the Potency result is “inactive”.

Regarding `CNC(=O)O/N=C/C(C)(C)S(C)(=O)=O`, the Potency result was “inactive”.

`Cc1ccc(N=C=O)cc1N=C=O`: the Potency result is “inactive”.

With `COS(=O)(=O)OC`, the Potency entry is “inactive”.

Take `CC(C)c1cccc(C(C)C)c1O`: the Potency entry was “inactive”.

As to `COC(C)(C)CCCC(C)C/C=C/C(C)=C/C(=O)OC(C)C` (stereo unspecified), the Potency entry is “inactive”.

As to `Cc1cccc(C)c1N`, the Potency result was “inactive”.

As to `C=CCN=C=S`, the Potency result is “inactive”.

With `O=[N+]([O-])c1cc([As](=O)(O)O)ccc1O`, the Potency entry was “inactive”.

Regarding `O=C(O)Cc1ccccc1`, the Potency result is “inactive”.

Consider `O=[N+]([O-])c1ccc(Cl)c(Cl)c1`, for which the Potency result is “inactive”.

As for `O=P1(NCCCl)OCCCN1CCCl` (stereo unspecified), the Potency entry is “inactive”.

On to `CNc1cnn(-c2cccc(C(F)(F)F)c2)c(=O)c1Cl`, for which the Potency entry is “inactive”.

System in a further test: not listed separately
Briefly: qHTS assay to identify small molecule antagonists of the peroxisome proliferator-activated receptor gamma (PPARg) signaling pathway - cell viability counter screen (AID 743194; active = well fitted cell-killing curve with a large enough effect in the repeat runs; note: nearly all actives have a fitted effect of over 55% in size). The settings on record: PPARg-bla HEK293H viability, CellTiter-Glo luminescence, 17 h; series mostly up to 62.6 µM. A digest of the protocol:
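Cytotoxicity counter screen in PPARg-bla HEK293H cells, same wells as reporter assay. Compounds plus 50 nM rosiglitazone (final) for 17 h at 37 C, then viability read by CellTiter-Glo luminescence.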
Regarding `CC12CC1(C)C(=O)N(c1cc(Cl)cc(Cl)c1)C2=O` (stereo unspecified), the call was inactive.

For the molecule `Cc1ccc(O)c(C)c1`, the call was inactive.

As to `CNCC(O)c1ccc(O)cc1` (stereo unspecified), the molecule was classed as inactive.

In the case of `CCOC(=O)CC(SP(=O)(OC)OC)C(=O)OCC` (stereo unspecified), the outcome was inactive.

With `CC[N+](=O)[O-]`, the molecule was called inactive.

Take `COC(=O)Nc1cccc(OC(=O)Nc2cccc(C)c2)c1`: the result was inactive.

Turning to `Clc1cnc(Oc2ccc(Oc3ncc(Cl)cc3Cl)cc2)c(Cl)c1`, the call was inactive.

Turning to `CNc1cnn(-c2cccc(C(F)(F)F)c2)c(=O)c1Cl`, the result was inactive.

System in the next test: not listed separately
Briefly: qHTS assay for small molecule agonists of the antioxidant response element (ARE) signaling pathway (AID 743202; active = well fitted activation curve with a large enough effect in the signal ratio in the repeat runs, not every such curve was filed as active; the % refers to the signal ratio; note: potency is the fitted concentration of half-maximal effect). As to conditions: HepG2 ARE-bla reporter, beta-lactamase FRET, 16 h; series mostly up to 73.3 µM. The procedure, abridged:
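HepG2 ARE-bla cells; 16 h treatment at 37 C; FRET-based beta-lactamase fluorescence read after 2 h substrate incubation at room temperature.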
With `OCC(O)CCl` (stereo unspecified), the Potency entry is “inactive”.

On to `N#Cc1cccc(C#N)c1`, for which the Potency entry is “inactive”.

As for `Oc1c(Br)cc(Br)cc1Br`, the Potency was 15.4 µM (active).

`O=C(O)c1cc(Oc2ccc(C(F)(F)F)cc2Cl)ccc1[N+](=O)[O-]`: the Potency result was “inactive”.

Turning to `CCOP(=S)(OCC)Oc1cc(C)nc(C(C)C)n1`, the Potency entry was “inactive”.

As to `CNC(=O)O/N=C/C(C)(C)SC`, the Potency entry is “inactive”.

In the case of `COP(=S)(OC)SCN1C(=O)c2ccccc2C1=O`, the Potency entry is “inactive”.

As to `ClCCOCCCl`, the Potency result was “inactive”.

As to `CC(=O)C1CCOC1=O` (stereo unspecified), the Potency result was “inactive”.

With `O=S(=O)(O)OOS(=O)(=O)O`, the Potency result is “inactive”.

In the case of `CC[N+](=O)[O-]`, the Potency entry is “inactive”.

Consider `COC(=O)Nc1cccc(OC(=O)Nc2cccc(C)c2)c1`, for which the Potency was 48.6 µM (active) and inactive.

Turning to `Cc1cccc(N)c1C`, the Potency result is “inactive”.

`Cc1ccc(N)cc1`: the Potency entry was “inactive”.

`CNC(=O)O/N=C/C(C)(C)S(C)(=O)=O`: the Potency entry was “inactive”.

In the case of `Cc1ccc(N=C=O)cc1N=C=O`, the Potency entry was “inactive”.

As to `COS(=O)(=O)OC`, the Potency entry is “inactive”.

Consider `CC(C)c1cccc(C(C)C)c1O`, for which the Potency entry is “inactive”.

For `COC(C)(C)CCCC(C)C/C=C/C(C)=C/C(=O)OC(C)C` (stereo unspecified), the Potency entry was “inactive”.

Turning to `Cc1cccc(C)c1N`, the Potency result was “inactive”.

On to `C=CCN=C=S`, for which the Potency result was “inactive”.

`O=[N+]([O-])c1cc([As](=O)(O)O)ccc1O`: the Potency result is “inactive”.

For `O=C(O)Cc1ccccc1`, the Potency result is “inactive”.

As for `O=[N+]([O-])c1ccc(Cl)c(Cl)c1`, the Potency entry is “inactive”.

For `O=P1(NCCCl)OCCCN1CCCl` (stereo unspecified), the Potency result was “inactive”.
